{
  "source": "PubChem BioAssay AID588342",
  "about": "(National Center for Advancing Translational Sciences (NCATS), 2011)",
  "note": "Among all 360,000 compounds or so, about 25,000 (6.9%) were called active. A call without a number means that no potency is given here. Not shown: some 9% with an inconclusive outcome. Calls follow the shape of the dose curve; as a rule, active = well fitted inhibition curve with a large enough effect; inconclusive = small, poorly fitted or top-dose-only effect; inactive = flat fitted curve, though single readings scatter. Many of the other results were omitted from the sample, so actives are more common in it than they were.",
  "data": [
    {"target": "Luciferin 4-monooxygenase (Photinus pyralis) (UniProt P08659)", "sequence (P08659 whole entry, looked up)": "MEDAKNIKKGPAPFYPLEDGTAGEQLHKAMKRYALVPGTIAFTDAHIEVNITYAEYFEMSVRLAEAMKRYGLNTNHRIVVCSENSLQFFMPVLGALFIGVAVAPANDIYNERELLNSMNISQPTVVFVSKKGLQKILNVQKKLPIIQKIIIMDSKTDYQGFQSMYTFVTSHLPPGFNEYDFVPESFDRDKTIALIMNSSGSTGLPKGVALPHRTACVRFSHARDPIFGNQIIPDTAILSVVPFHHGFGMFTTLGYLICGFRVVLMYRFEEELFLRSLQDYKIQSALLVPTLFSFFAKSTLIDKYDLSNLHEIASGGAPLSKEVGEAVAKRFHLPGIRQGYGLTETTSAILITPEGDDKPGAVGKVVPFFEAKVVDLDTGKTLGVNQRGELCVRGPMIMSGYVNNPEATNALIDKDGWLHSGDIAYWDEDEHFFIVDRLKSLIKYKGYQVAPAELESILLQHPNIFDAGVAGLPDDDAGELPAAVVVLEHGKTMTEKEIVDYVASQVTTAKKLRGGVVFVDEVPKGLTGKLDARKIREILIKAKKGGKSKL", "experiment": "qHTS profiling assay for firefly luciferase inhibitor/activator using purifed enzyme and Km concentrations of substrates (counterscreen for miR-21 project); also: nearly all actives have a fitted effect of over 55% in size", "details": "purified FLuc, luminescence inhibition; series mostly up to 57.5 µM", "from_the_text": "MLPCN Grant: 1 R21 NS059478-01 (miR-21 grant) Assay Provider: NCGC NCGC Assay Overview: Firefly (Photinus pyralis) luciferase is one of the most commonly used transcriptional reporters for a number of reasons. It is considered one of the more dynamically responsive reporters -that is, responsive to changes in reporter transcription - as it requires no post-translational modifications and is enzymatically active directly after protein synthesis (Wood, 1998). Additionally, the half-life of the luciferase protein is short relative to other reporter-gene products (Wood, 1995). Whereas reporters with long half-lives potentially allow for increased signal due to accumulation of reporter-gene product, once accumulated in the cell, dynamic changes in reporter-gene expression may be difficult to detect(Fan and Wood, 2007; Almond et al., 2004). It has been shown that wild-type P. pyralis luciferase has a half-life of approximately […] hours in mammalian cells (Thompson et al., 1991). Firefly luciferase reporter-gene assays are also generally considered one of the most sensitive assay types (Wood, 1995; Wood, 1998). Although light produced in a bioluminescence reaction is of lower intensity than that produced during fluorescence emission, this is offset by little to no background light inherent to luminescent assays. Thus the luciferase reporter can be expressed at much lower levels than fluorescent proteins while still providing robust signal. # However, it was initially observed, in 1991, by Thompson et al., that compounds that resemble the substrates of firefly luciferase (FLuc) can act as competitive inhibitors of the enzyme, and that these compounds, upon interaction with luciferase in the cell, can actually stabilize the protein and increase its half-life. Accumulated intracellular FLuc protein can be measured as an increase in luminescence signal, upon addition of detection reagents (which contain high concentrations of FLuc substrates) commonly used in high-throughput screening. In cell-based reporter gene assays that use FLuc as the reporter gene to quantitate the potential influence of a given compound against the target biology, this apparent increase in luminescence can mistakenly be interpreted as identification of a compound that is active against the target of interest. This is the case for the miR-21 FLuc reporter gene assay used to identify inhibitors of the miR-21 pathway (PubChem AID 2289) - compounds of interest will inhibit miR-21 biogenesis/expression or activity, and are identified by causing an increase in luminescence, due to increased FLuc translation. However, FLuc inhibitory compounds that stabilize the FLuc protein will give an identical read-out, making it difficult to distinguish compounds that are active against the target from those active against FLuc. Previous profiling work to determine the prevalence of compounds that affect FLuc enzymatic activity (PubChem AID 411) identified that ~3% of the MLSMR library (then at ~72K) inhibited FLuc. […] Since the MLSMR had grown to ~350K compounds, and since it was expected that a significant percentage of compounds found active in the miR-21 FLuc assay would be FLuc inhibitors, the library was screened for activity against FLuc using a biochemical assay of purified FLuc and KM concentrations of FLuc substrates (D-luciferin and ATP).\nNCGC Assay Protocol Summary: Reagents: 50mM Tris acetate, pH 7.5; 10mM Mg acetate; 10uM D-luciferin (Sigma #L9504); 10uM ATP; 0.01% Tween-20; 0.05% BSA; 10nM P. pyralis luciferase (Sigma #L9506) Control compounds used were two known firefly luciferase inhibitors (compounds (2) and (5) in Auld et al., 2010), and DMSO. […]", "values": [
      {"smiles": "COC(=O)c1c(NC(=O)c2cc(=O)c3c(C)cc(C)cc3o2)sc2c1CCCC2", "Potency": "inactive"},
      {"smiles": "CCc1nnc2c3ccccc3nc(N3CCN(c4ccc(C)cc4C)CC3)n12", "Potency": "inactive"},
      {"smiles": "C=CCSc1ccc(S(=O)(=O)N2CCN(C)CC2)cn1", "Potency": "inactive"},
      {"smiles": "COc1ccc(C2CC(=O)N(Cc3ccccc3C)c3c2c(C)nn3-c2nc(C)cc(C)n2)c(OC)c1", "note": "(stereo unspecified)", "Potency": "inactive"},
      {"smiles": "CC(C)(C)OC(=O)N1CCC(c2c(C(=O)NCc3ccccn3)cnn2-c2ccc(F)cc2)CC1", "Potency": "inactive"},
      {"smiles": "Cc1ccc(/C=C(\\C#N)C(=O)Nc2cc(C)ccc2C)cc1", "Potency": "inactive"},
      {"smiles": "CC(C(=O)O)n1cnc2sc3c(c2c1=O)CCCC3", "note": "(stereo unspecified)", "Potency": "inactive"},
      {"smiles": "O=C(CN1CCCCCC1)Nc1c(Cl)cc(Cl)cc1Cl", "Potency": "15.1 µM (active)"},
      {"smiles": "CCN(CC)CCNc1ncnc2c1cnn2-c1cc(Cl)ccc1C", "Potency": "inactive"},
      {"smiles": "CN(CC(=O)Nc1cccc(C(F)(F)F)c1)S(=O)(=O)c1cccs1", "Potency": "inactive"},
      {"smiles": "N#C/C=C1\\Sc2ccccc2C(=O)N1CC(=O)N1CCN(S(=O)(=O)c2ccccc2)CC1", "Potency": "9.53 µM (active)"},
      {"smiles": "COc1ccc(NC(=O)CCCN2C(=O)C(c3ccccc3)Oc3cccnc32)cc1", "note": "(stereo unspecified)", "Potency": "inactive"},
      {"smiles": "Cc1cccc(N2CCN(C(=O)c3cc4c(=O)oc5ccccc5c4s3)CC2C)c1", "note": "(stereo unspecified)", "Potency": "inactive"},
      {"smiles": "COc1ccc(C2(Nc3cccc(F)c3)C(=O)c3ccccc3C2=O)cc1", "Potency": "inactive"},
      {"smiles": "Cc1cc(C)n(CCC(=O)N2CCN(S(=O)(=O)c3ccc(C)c(C)c3)CC2)n1", "Potency": "inactive"},
      {"smiles": "O=C(CSc1nccn1Cc1ccc(F)cc1)NCc1ccccc1", "Potency": "inactive"},
      {"smiles": "COc1ccccc1Nc1nnc(SC(C)C(=O)NC2CC2)s1", "note": "(stereo unspecified)", "Potency": "inactive"},
      {"smiles": "Fc1ccc(-c2nn(-c3ccccc3Cl)c3c2cnc2ccccc23)cc1", "Potency": "inactive"},
      {"smiles": "O=C(NNC(=S)NC(=O)c1cn(-c2ccccc2)nc1-c1ccccc1)c1ccncc1", "Potency": "13.5 µM (active)"},
      {"smiles": "O=C(Nc1ccc(OCC(=O)N2CCOCC2)cc1)c1cc(F)c(F)cc1Cl", "Potency": "9.53 µM (active)"},
      {"smiles": "Cc1cc(C)n2nc(C(=O)OCC(=O)N(C)CC(=O)Nc3ccc(F)cc3)nc2n1", "Potency": "inactive"},
      {"smiles": "O=C(Nc1ccc(Cl)cn1)c1cnn2cccnc12", "Potency": "7.57 µM (active)"},
      {"smiles": "O=C(NNC(=O)c1cccnc1)Nc1ccccc1", "Potency": "inactive"},
      {"smiles": "COc1ccc(CN(C)Cc2nc3cc(OC)c(OC)cc3c(=O)[nH]2)c(OC)c1", "Potency": "inactive"},
      {"smiles": "CCCCCN1CC(O)=C(c2ccccc2)C1=N", "Potency": "inactive"},
      {"smiles": "COc1ccc(C2C(=O)N(C3CCCCCC3)CC(=O)N2CCc2ccc(Cl)cc2)cc1OC", "note": "(stereo unspecified)", "Potency": "inactive"},
      {"smiles": "COc1cccc(C(=O)Nc2ccc(N3CCCC3)cc2)c1", "Potency": "4.26 µM (active)"},
      {"smiles": "Cc1cc(C)cc(NC(=S)NCCc2c[nH]c3ccccc23)c1", "Potency": "inactive"},
      {"smiles": "COc1ccc(C(=O)NCCSc2ccccc2C)cc1", "Potency": "3.79 µM (active)"},
      {"smiles": "COc1ccc(C)cc1N(C)C(=O)c1c(C)oc2ncnc(N3CCOCC3)c12", "Potency": "inactive"},
      {"smiles": "COc1ccc(CCNC(=O)c2ccc3c(c2)nc(C)n3-c2ccc(Br)cc2)cc1OC", "Potency": "inactive"},
      {"smiles": "O=C(Nc1ccccc1F)C(c1ccccc1)N1Cc2ccccc2C1=O", "note": "(stereo unspecified)", "Potency": "inactive"},
      {"smiles": "c1ccc2c(NC3C4CC5CC(C4)CC3C5)nc(N3CCOCC3)nc2c1", "note": "(stereo unspecified)", "Potency": "inactive"},
      {"smiles": "CCOc1ccc2[nH]c(C(=O)N/N=C/c3cccc(OC)c3OC)cc2c1", "Potency": "15.1 µM (active)"},
      {"smiles": "COc1ccccc1CNC(=O)CS(=O)(=O)c1cccc2nsnc12", "Potency": "inactive"},
      {"smiles": "C=CCn1cc(Cl)cc(C(=O)Nc2ccccc2)c1=O", "Potency": "16.9 µM (active)"},
      {"smiles": "O=C(CCNC(=O)c1ccc(Br)cc1)Nc1cccc(S(=O)(=O)N2CCCCC2)c1", "Potency": "inactive"},
      {"smiles": "CCOC(=O)c1cnc2c(c(C)nn2CC)c1Cl", "Potency": "inactive"},
      {"smiles": "CN1CCC(=NNC(=O)c2ccc(N(Cc3ccc(Cl)cc3)S(C)(=O)=O)cc2)CC1", "Potency": "inactive"},
      {"smiles": "COc1ccc(NS(=O)(=O)c2cccc(C(=O)NCCc3ccc(S(N)(=O)=O)cc3)c2)cc1", "Potency": "inactive"},
      {"smiles": "COc1cccc(C(=O)OCc2cc(=O)oc3c(C)c(C)ccc23)c1OC", "Potency": "16.9 µM (active)"},
      {"smiles": "OCC[C@H]1C[C@@H](O)[C@H](O)[C@@]2(OCCc3ccccc32)O1", "Potency": "inactive"},
      {"smiles": "CC1CCCCC12NC(=O)N(CC(=O)OCC(=O)NCc1ccc(F)cc1)C2=O", "note": "(stereo unspecified)", "Potency": "inactive"},
      {"smiles": "Oc1c(Br)cccc1/C=N/Nc1c(F)c(F)c(F)c(F)c1F", "Potency": "inactive"},
      {"smiles": "CC(=O)c1cccc(Nc2ccc3cc(S(=O)(=O)N4CCC(C)CC4)ccc3n2)c1", "Potency": "inactive"},
      {"smiles": "COc1ccc(NC(=O)CN(C)C(=O)Cc2coc3cc(C)c(C)cc23)cc1", "Potency": "inactive"},
      {"smiles": "CCCOC1CCCN(C(=O)c2cc(COc3cncc(Cl)c3)on2)C1", "note": "(stereo unspecified)", "Potency": "10.7 µM (active)"},
      {"smiles": "CN(C(=O)CCN1C(=O)/C(=C/c2ccccc2F)SC1=S)C1CCS(=O)(=O)C1", "note": "(stereo unspecified)", "Potency": "26.9 µM (active)"},
      {"smiles": "CCc1ccc2oc(-c3ccc(NC(=O)c4cc5ccccc5o4)cc3)nc2c1", "Potency": "inactive"},
      {"smiles": "O=C(Nc1ccc(NC(=O)c2cccs2)cc1)c1ccc2ccccc2c1", "Potency": "inactive"},
      {"smiles": "O=C(NNS(=O)(=O)c1ccc(F)cc1)c1cnccn1", "Potency": "inactive"},
      {"smiles": "CC(=O)c1cccc(NC(=O)c2cc(C)nn2-c2ccccc2)c1", "Potency": "inactive"},
      {"smiles": "COCc1cc(C)nc2sc(C(=O)NC3CCCCC3)c(N)c12", "Potency": "16.9 µM (active)"},
      {"smiles": "Cc1ccc(S(=O)(=O)CCC(=O)OCC(=O)NCCc2ccc(S(N)(=O)=O)cc2)cc1", "Potency": "inactive"},
      {"smiles": "Cc1cc(OCC(=O)Nc2ncn[nH]2)c(C)c(C)c1Br", "Potency": "inactive"},
      {"smiles": "CCn1c(SCC(=O)N/N=C/C=C/c2ccccc2[N+](=O)[O-])nnc1-c1ccccc1", "Potency": "inactive"},
      {"smiles": "Cc1nc2ccc(C(=O)N3CCN(c4ccccc4)CC3)cc2s1", "Potency": "inactive"},
      {"smiles": "Cc1ccc(-n2nc(N)c3c(=O)oc(N(C)C)nc32)cc1", "Potency": "inactive"},
      {"smiles": "c1ccc(C2=Nc3cccc4cccc(c34)N2)cc1", "Potency": "15.1 µM (active)"},
      {"smiles": "CCn1c(=O)n(CC)c2cc(N3CCCC3)c(NC(=O)c3ccccc3Br)cc21", "Potency": "inactive"},
      {"smiles": "Cc1ccc(CN2C(=O)SC(Nc3ccccc3)C2=O)cc1", "note": "(stereo unspecified)", "Potency": "inactive"},
      {"smiles": "Cc1ccc(CNS(=O)(=O)c2ccc(C(=O)N(C)C)s2)cc1", "Potency": "inactive"},
      {"smiles": "COc1cc(CN(C(=O)c2ccccc2Br)c2ccccn2)cc(OC)c1OC", "Potency": "inactive"},
      {"smiles": "Clc1ccc(COn2c(-c3ccc(Cl)cc3Cl)nc3ncccc32)cc1", "Potency": "inactive"},
      {"smiles": "CNS(=O)(=O)c1ccc(N2CCCC2=O)c([N+](=O)[O-])c1", "Potency": "inactive"},
      {"smiles": "Cc1cccc(-c2nc(SCC(=O)Nc3cc(C)on3)c3c(=O)n(C)c(=O)n(C)c3n2)c1", "Potency": "inactive"}
    ]}
  ]
}
